Screening results deposited in PubChem BioAssay by National Center for Advancing Translational Sciences (NCATS).
Only some compounds are listed: those with a hit (about 1.4% of all), similar ones and a draw of the others.
VACV Venus inh: inhibitors of vaccinia virus (Venus reporter); Vaccinia virus Venus reporter expression, fluorescence; Potency, µM (series often up to 36.5 µM), inactives show at the highest dose activity change, negative = inhibition, most hits filed as inhibitors; 330,000 compounds, 0.46% hits; AID 720580; calls by dose curve; tested in A549 cells; further: on the % scale 0 is the no-effect control and ±100 the full control effect; nearly all actives have a fitted effect of over 30% in size
AmpC no deterg: inhibitors of E. coli AmpC beta-lactamase without detergent | AID 485341 | Potency, µM (doses to about 57.1 µM), inactives show at the highest dose activity change, negative = inhibition, most hits filed as inhibitors | 330,000 compounds, 0.52% hits | AmpC nitrocefin hydrolysis, absorbance 480 nm, 0.0001% Triton | P00811;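 further: plate controls were no compound for no effect and no enzyme for full effect; nearly all actives have a fitted effect of over 20% in size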
Target sequence (P00811 whole entry, looked up): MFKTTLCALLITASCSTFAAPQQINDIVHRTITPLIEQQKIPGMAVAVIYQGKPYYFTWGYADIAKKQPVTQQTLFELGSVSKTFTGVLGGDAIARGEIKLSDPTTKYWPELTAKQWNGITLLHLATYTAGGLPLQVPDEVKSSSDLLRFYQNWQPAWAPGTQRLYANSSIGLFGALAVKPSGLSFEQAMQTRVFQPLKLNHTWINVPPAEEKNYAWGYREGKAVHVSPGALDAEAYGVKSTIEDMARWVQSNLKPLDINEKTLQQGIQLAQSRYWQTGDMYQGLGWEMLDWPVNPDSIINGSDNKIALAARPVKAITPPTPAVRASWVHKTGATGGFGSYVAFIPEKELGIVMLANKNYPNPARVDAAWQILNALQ
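20 mM phosphate pH 7.0 + 0.01% (detergent screen) or 0.0001% Triton X-100; 5.3 nM AmpC reagent; cpd preinc 15 min RT; nitrocefin (800 uM stock) to start; A480 q20 s × 4 min; Activity was normalised to no-enzyme and no-compound control wells.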
SARS PLP yeast: blocks SARS-CoV papain-like protease in a yeast assay; 330,000 compounds, 0.19% hits; S. cerevisiae expressing SARS-CoV PLpro, growth rescue; AID 485353; Potency, µM (top dose mostly 32.9 µM), for inactives: at the highest dose activity, positive = growth rescue, most hits filed as activators; calls by dose curve; further: 0% is about no effect; nearly all actives have a fitted effect of over 55% in size
AMA1 RON2 block: AMA1-RON2 (P. falciparum) interaction inhibition; AlphaScreen AMA1-biotinylated RON2 peptide binding; Potency, µM (highest dose often 58.2 µM), for the others: at the top dose activity change, negative = inhibition, hits mostly inhibitors; 360,000 compounds, 0.2% hits; AID 720542;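 further: 0% = vehicle wells and -100% = peptide control; nearly all actives have a fitted effect of over 45% in size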
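AMA1 (3D7) with his tag at 25 nM final met compounds first, then biotinylated RON2 peptide at 25 nM; detection used donor plus acceptor beads, 10 µg/mL apiece, read by AlphaScreen after 30 min at room temperature.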
VACV mCherry inh: inhibitors of vaccinia virus infection (mCherry reporter signal) | Vaccinia virus mCherry reporter infection, fluorescence | 310,000 compounds, 0.63% hits | Potency, µM (top dose mostly 36.5 µM), inactives show at the highest dose activity change, negative = inhibition, usual class: inhibitors; calls by dose curve; tested in A549 cells; further: on the % scale 0 is the no-effect control and ±100 the full control effect; nearly all actives have a fitted effect of over 35% in size
AmpC inh detg: blocks E. coli AmpC beta-lactamase in detergent assay; 370,000 compounds, 0.041% hits; Potency, µM (doses to about 114 µM), for inactives: at the highest dose activity change, negative = inhibition, usual class: inhibitors; AmpC hydrolysis of nitrocefin, absorbance 480 nm, 0.01% Triton; AID 485294;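 further: 0% = no-compound wells and -100% = no-enzyme wells; nearly all actives have a fitted effect of over 25% in size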
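AmpC (5.3 nM in the dispensed reagent) in 20 mM phosphate pH 7.0 with 0.01% (detergent screen) or 0.0001% Triton X-100 was preincubated with compounds for 15 min at room temperature. Nitrocefin was then added from an 800 uM solution, and hydrolysis was followed at 480 nm.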
Active calls of the source: *; i = inactive; ? = inconclusive; . = no result given; [ ] = another dose, or the depositor's remark. Unless noted, the call rests on the fitted dose curve; in most records, active means well fitted curve in the direction sought with a large enough effect; inconclusive means small, poorly fitted or top-dose-only effect, or another doubt; inactive means no such curve, though single readings can be large; an effect the other way counts as inactive or inconclusive. Potency means the concentration at half of the fitted maximal effect.

SMILES	VACV Venus inh	AmpC no deterg	SARS PLP yeast	AMA1 RON2 block	VACV mCherry inh	AmpC inh detg
Cc1cccc(Cn2cc(S(=O)(=O)c3ccccc3)c(=O)c3cc(F)c(N4CCOCC4)cc32)c1	-10%	.	.	.	-2%	5%
Cc1ccccc1OCc1nc2c3cnn(-c4cccc(F)c4)c3ncn2n1	-11%	.	.	.	-13%	12%
Cc1cc(C)c(OCC(=O)N(Cc2ccco2)Cc2ccco2)c(C)c1	-6%	.	.	.	1%	18%
Cc1ccc(-c2cc(-c3ccccc3)cc(-c3ccccc3)[n+]2-c2ccccc2)cc1	10µM*	13%	-10%	1%	8.9µM*	0%
C=CCN1C=C/C(=C\C=C(C#N)C#N)c2ccccc21	i	-14%	-30%	14µM*	i	-15%
C#CCN(C1CCCC1)S(=O)(=O)C=C	-70%	.	.	.	?	.
CCCn1nc(NC(=O)C2CCCO2)c2cc3cc(C)ccc3nc21 (stereo not drawn)	.	44%	-17%	1.1µM*	.	5%
CCCC(C)C(=O)Nc1ncc(S(=O)(=O)c2ccc([N+](=O)[O-])cc2)s1 (stereo not drawn)	?	-39%	?	4%	2.5µM*	-5%
O=c1c2ccccc2sn1-c1cccc(Cl)c1	-27%	.	.	-11%	-9%	.
Cc1cc(C)c2nc(NNC(=O)c3ccc(S(=O)(=O)N4CCCCC4)cc3)sc2c1	?	-22%	?	43%	?	-3%
COc1ccc(NC(=O)/C(Cl)=C(/Cl)S(=O)(=O)Cc2ccccc2)cn1	22µM*	-25%	-54%	4%	.	-3%
CCN(CC)S(=O)(=O)c1ccc(-c2nnc(SCC(C)=O)o2)cc1	.	31%	3%	3%	.	-13%
Cc1ccccc1OCC(O)CNC1CCC(NCC(O)COc2ccccc2C)CC1 (stereo not drawn)	10µM*	112%	1%	10%	3.2µM*	-5%
Cc1cccnc1-c1cccc2c1OC(CNC(=O)C(=O)c1ccccc1)C2 (stereo not drawn)	-13%	.	.	.	-14%	.
CCOC(=O)c1c(NC(=O)c2cc(=O)c3cc(C)ccc3o2)sc2c1CCCC2	10%	.	.	.	-10%	18%
Cc1cc(Nc2cccc(F)c2)nc(NCc2ccccc2)n1	?	-21%	8%	-9%	13µM*	?
Cc1ccc(/C=C/C(=O)c2ccccc(=O)c2O)c(C)c1	?	?	?	59%	?	?
CC(C)(O)C#Cc1ccc(C(=O)NCCN2Cc3ccccc3OC(c3ccccc3F)C2)o1 (stereo not drawn)	1%	.	.	.	-10%	.
Oc1c(Cl)cc(Cl)cc1C(C#Cc1ccccc1)N1CCOCC1 (stereo not drawn)	-9%	0.32µM*	-20%	-4%	i	1%
O=C(NC1c2ccccc2-c2ccccc21)N1CCCCC1	?	-4%	4%	2%	7.1µM*	-13%
c1ccc(CNc2ccc3c(c2)ncn3C2CCCCC2)nc1	2%	7.1µM*	-2%	?	-4%	?
CCCOc1cccc(C(=O)N(Cc2cc(OC)c(OC)c(OC)c2)C2CCS(=O)(=O)C2)c1 (stereo not drawn)	-6%	.	.	.	-8%	-2%
COc1ccccc1C1CN(CCNC(=O)c2cnsn2)Cc2ccccc2O1 (stereo not drawn)	-5%	.	.	.	-21%	.
COc1ccc(CCN2CCC(Nc3nc4ccccc4n3Cc3ccc(F)cc3)CC2)cc1	10µM*	88%	0%	-22%	11µM*	-7%
O=C(NCCc1ccccc1)c1ccc2nc(-c3ccco3)c(-c3ccco3)nc2c1	.	16µM*	-3%	1%	.	-9%
SMILES	VACV Venus inh	AmpC no deterg	SARS PLP yeast	AMA1 RON2 block	VACV mCherry inh	AmpC inh detg
Cn1ccc(C(=O)NCC2CCC3(CCN(Cc4cc(F)cc(F)c4)CC3)O2)n1 (stereo not drawn)	0%	.	.	.	i	.
Fc1ccccc1OCCCCCCN1CCCC1	.	52%	-2%	3%	.	4%
CSc1ccc(/C=N/N2CCN(Cc3ccc(C)cc3C)CC2)cc1	-25%	-11%	-2%	-19%	-26%	3%
CC1CCCCN1C(=O)c1cnn2c1NC(=C1CC1)C=C2C(F)F (stereo not drawn)	-11%	.	.	.	i	.
CCc1cc(C(=O)NCCN2Cc3ccccc3OC(c3ccsc3)C2)n(C)n1 (stereo not drawn)	-21%	.	.	.	-12%	.
CN(C)c1cccc(NC(=O)C2Cc3c(-c4ccc(Cl)cc4)ccnc3O2)c1 (stereo not drawn)	-17%	.	.	25µM*	-8%	.
O=C(CCS(=O)(=O)c1ccc(Cl)cc1)Nc1nnc(-c2ccco2)o1	?	?	-1%	67%	10µM*	?
COc1ccc(N2CCN(Cc3cc4c(cc3O)CCC4)CC2)cc1	.	-3%	-1%	15µM*	.	2%
COc1ccccc1-c1nnc(NC(=O)CCS(=O)(=O)c2ccccc2)o1	?	-5%	-4%	34%	8.9µM*	2%
Cc1oc2ccc(O)c(CN3CCOCC3)c2c1C(=O)Nc1ccc(C(C)C)cc1	-11%	.	.	.	-19%	20%
OC1CC2CCC(C1)N2CCCN1c2ccccc2Sc2ccc(Cl)cc21 (stereo not drawn)	11µM*	.	.	-22%	?	.
O=C(OCC(=O)c1c[nH]c2ccccc12)c1cc(Br)ccc1O	-25%	2.2µM*	-2%	7%	-12%	-2%
C/C(CC(=O)N1CCN(C=O)CC1)=N\NC(=O)c1cc2ccccc2cc1O	-3%	36%	14µM*	35%	i	-4%
C#CC(=O)N(c1cccc(OC)c1)C(C(=O)NC1CCCC1)c1cccs1 (stereo not drawn)	14µM*	5%	-27%	-4%	20µM*	-3%
CCc1ccc(-n2c(SCc3ccccc3F)nc3[nH]ncc3c2=O)cc1	-8%	.	.	.	i	11%
CCOC(=O)/C(=C/c1ccc(OC(F)F)cc1)C1=Nn2c(nnc2-c2ccc(Cl)cc2)SC1	11µM*	.	.	-2%	?	.
COc1cc2c(C(=O)N3CCN(c4ccc(C)cc4)C(C)C3)cn(CC(C)C)c(=O)c2cc1OC (stereo not drawn)	-16%	.	.	.	-28%	5%
O=C(Cc1ccccc1)N/N=C/c1cc(Br)cc(Cl)c1O	?	-30%	1%	13%	13µM*	-5%
Cc1ncc2c(c1CNC(=O)c1ccccc1F)CCN(C(=O)c1csc(-c3cccs3)n1)C2	-12%	.	.	.	-21%	.
C=C1CCC[C@]2(C)C[C@H]3OC(=O)C(CNC(CC)CO)[C@H]3CC12 (stereo partly drawn)	7.1µM*	-23%	1%	3%	7.1µM*	4%
C[C@H]1CCC[C@]2(C)C[C@H]3OC(=O)C(CN4CCCCCC4)[C@H]3C=C12 (stereo partly drawn)	.	-6%	1%	-1%	.	-2%
